Screening data as filed in PubChem.
VCAM1 TNFa inh = inhibitors of TNFa-induced VCAM1 expression, primary screen, imaging, HUVEC, TNFa stimulus, immunofluorescence; HUVEC TNFa-induced VCAM-1 immunofluorescence, high-content imaging; inhibition, % at 2 µM; 95,000 tested, 0.48% active;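 active means inhibition above the batch mean plus 3 SD, with images confirmed as a hit by eye, cut at about 37% in these data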;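 further: 0% = TNF-stimulated DMSO wells and 100% = unstimulated control wells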
F-actin modifier = modifiers of F-actin cytoskeleton organization, primary screen, imaging, HUVEC, phalloidin staining, high-content imaging; HUVEC TNFa F-actin phalloidin imaging; inhibition, % at 2 µM; 91,000 tested, 0.18% active; AID 836, 2007;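 active means inhibition above the batch mean plus 3 SD and confirmed as a hit by visual image inspection, cut at about 30% in these data, passing the limit was not always enough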
HUVEC tox TNFa = cytotoxicity in TNFa-stimulated HUVEC, primary screen, cytotoxicity control for VCAM1 expression modulator project, imaging, Hoechst nuclei count; 93,000 tested, 0.17% active; cell count reduction, % at 2 µM; HUVEC TNFalpha-stimulated, Hoechst cell count;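 active means cell count reduction exceeding the screen mean by over 5 SD, scaled to untreated wells per plate, cut at about 78% in these data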;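 further: cells counted after 24 h of TNF alpha exposure following the 1 h pretreatment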
E-sel TNF inh = E-selectin induction blockers in HUVEC – imaging, immunofluorescence, high content, primary screen; HUVEC TNFa-induced E-selectin immunofluorescence; inhibition, % at 2 µM; 120,000 tested, 0.71% active;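 active means inhibition above the batch mean plus 3 SD, and confirmed as a hit on visual image review, cut at about 43% in these data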;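 further: 0% = TNF-stimulated DMSO wells and 100% = unstimulated control wells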
Numbers without * were called inactive; · = not tested or not shown. An excerpt weighted towards active compounds, which were near 1.2% of everything screened.

SMILES	VCAM1 TNFa inh	F-actin modifier	HUVEC tox TNFa	E-sel TNF inh
O=[N+]([O-])c1ccc(-n2nncc2-c2ccc(Cl)cc2)cc1	15	-6	-17	1
O=C(c1ccco1)N1CCN(Cc2cccc([N+](=O)[O-])c2)CC1	·	·	·	45
O=C(NC1(C(F)(F)F)N=C(c2ccccc2)NC1=O)c1ccccc1 (stereo unspecified)	·	·	·	1
CCOC(=O)N1CCC(NC(=O)c2ccc(CNS(=O)(=O)c3ccc(F)cc3)cc2)CC1	-9	76*	-51	·
Cc1ccc(S(=O)(=O)Nc2cc(C(=O)NCCN3CCCC3)ccc2N2CCCCC2)cc1	74*	-20	88*	·
CN1CCCN(S(=O)(=O)c2ccc(Cl)c(Cl)c2)CC1	·	·	·	100*
COc1ccc(C2C(C#N)=C(N)Oc3c2oc(CO)cc3=O)c(OC)c1OC (stereo unspecified)	15	-11	11	·
CC(=O)C1=C(C)NC(SCc2ccc(C#N)cc2)=C(C#N)C1c1ccco1 (stereo unspecified)	·	·	·	36
CC(C)(C)c1nnc2cccc(Cl)n12	·	·	·	-15
Cn1nc(C(F)(F)F)c(C(=O)Nc2ccc(F)cc2F)c1Sc1ccc(C(F)(F)F)cc1	-6	63*	1	1
CCOc1ccccc1N1CCN(C(=O)c2cccc(-c3ccc(O)cc3)c2)CC1	44*	23	-1	2
COc1ccc(CN(C(=S)Nc2ccccc2)C2CC(=O)N(c3ccc(Cl)cc3)C2=O)cc1 (stereo unspecified)	8	0	-11	-3
COc1ccccc1C(=O)NCCN1CCN(C(=O)c2ccccc2OC)CC1	13	18	41	100*
C=CC(=O)NCCCc1cc(C(C)(C)C)c(O)c(C(C)(C)C)c1	·	·	·	15
COc1cccc(C(C)NC(=O)c2c(F)cccc2Cl)c1 (stereo unspecified)	·	·	·	61*
O=c1c2ccccc2nc2n1CCN2Cc1ccc(Cl)cc1	·	·	·	10
COc1ccc(C(=O)c2ccc(N(C)C)cc2)c2ccccc12	60*	27	54	-4
O=C(NCCCn1ccnc1)c1ccncc1	10	-12	-24	-25
O=c1ncn(-c2ccccc2F)c2ncccc12	5	-3	-2	67*
CCOc1c(Br)cc(CNc2ccc3c(c2)OCCO3)cc1OC	32	23	44	8
c1cncc(-c2nnc(-c3ccco3)o2)c1	1	-3	7	-1
COc1ccc(-c2c/c(=N\c3nc(-c4ccccc4)c(C)s3)c3ccccc3o2)cc1O	51*	18	55	1
CCCCN(C(=O)c1cc(OC)c(OC)c(OC)c1)C1=CC2CCC(C1)N2C (stereo unspecified)	4	2	-10	98*
CCOc1ccccc1C(=O)N1CCN(c2cccc(Cl)c2)CC1	84*	-5	73	-14
Cc1nnc(SCC(=O)NCc2ccco2)[nH]c1=O	3	-12	0	·
SMILES	VCAM1 TNFa inh	F-actin modifier	HUVEC tox TNFa	E-sel TNF inh
Cc1nnc2n(C3CCCCC3)c(=O)c3c4c(sc3n12)CCC4	3	-16	-26	·
O=c1ccc2ccc(OCc3nnc(-c4ccccc4Br)o3)cc2o1	-8	19	-4	73*
CCn1nnnc1-c1ccc(OC)c(S(=O)(=O)Nc2ccc(C)c(C)c2)c1	8	-1	5	13
COc1ccc2nc(SCC(=O)N3CC(=O)Nc4ccccc43)c(C#N)cc2c1	-12	28	-13	-14
COc1cc(CN2CCN(c3cc(C)ccc3C)CC2)cc([N+](=O)[O-])c1O	6	-10	-2	0
C=C(C)c1cccc(C(C)(C)NC(=O)N2CCCCC2CC)c1 (stereo unspecified)	-28	2	2	57*
CSc1nnc(C)c(=O)n1COC(=O)c1ccc(S(=O)(=O)N(C)C)cc1	·	·	·	6
CCOc1cc(Cl)c(NC(=O)CC)cc1OCC	·	·	·	10
CC1(C)CC(=O)C(C=NCC2CCCO2)=C(O)C1 (stereo unspecified)	-6	12	3	80*
Cn1c(=O)[nH]c(=O)c2c1nc(Br)n2CCSc1nnnn1-c1ccccc1	·	·	·	-21
O=C(Nc1nnc(SCc2ccccc2)s1)c1cc2c(s1)CCCC2	0	-1	11	·
O=C(Cn1nnc(-c2ccc(Cl)cc2)n1)NC1CCN(Cc2ccccc2)CC1	-16	21	-18	100*
N=c1sccn1CC(=O)NCCc1ccc(Cl)cc1	-11	0	0	81*
O=C(CCn1c2c(c3ccccc31)CCCC2)NNC(=O)c1ccccc1[N+](=O)[O-]	·	·	·	81*
Cc1ccc2[nH]c(-c3ccccc3)cc(=O)c2c1	64*	-106	37	·
Cc1nc(NC(=O)c2oc3ccccc3c2C)sc1C(=O)N(C)C	-4	-12	0	96*
CCN(CC)c1ccc(N2C(=O)/C(=C\c3cccs3)SC2=S)cc1	12	-7	-6	12
O=C(Nc1nc(-c2ccc(Cl)cc2)cs1)c1cccnc1	-3	-16	-5	1
O=C(Nc1ccccc1)C1=C(O)CC(c2ccc(Cl)cc2)N2CCN=C12 (stereo unspecified)	·	·	·	1
Cc1cc(NC(=O)CCN2C(=O)/C(=C/c3ccccc3Cl)SC2=S)no1	·	·	·	-41
CCc1ccc(/C=N/n2c(C)cc(C)c(C#N)c2=O)cc1	·	·	·	4
COc1cccc(N2CC(C(=O)Nc3nnc(SCC(=O)c4ccccc4)s3)CC2=O)c1 (stereo unspecified)	·	·	·	61*
Cn1c(SCc2ccc(Br)cc2)nnc1-c1ccncc1	-1	1	-16	73*
COc1cc(/C=N/Nc2nn3cnnc3c3ccccc23)ccc1O	0	18	-20	·
O=C(CCN1C(=O)/C(=C\c2ccccc2Cl)SC1=S)N1CCN(c2ccccc2)CC1	5	8	5	58*
SMILES	VCAM1 TNFa inh	F-actin modifier	HUVEC tox TNFa	E-sel TNF inh
O=C(Nc1ccc(N2CCN(C(=O)c3ccccc3F)CC2)cc1)c1ncn[nH]1	·	·	·	-14
O=C(COC(=O)CNS(=O)(=O)c1ccc(F)c(F)c1F)Nc1ccc(OC(F)F)cc1	·	·	·	-5
CC1CCCN(c2nc3ccsc3c(=O)s2)C1 (stereo unspecified)	92*	-21	91*	4
CCN1C/C(=C\c2cccc([N+](=O)[O-])c2)C(=O)/C(=C/c2cccc([N+](=O)[O-])c2)C1	·	·	·	100*
C=CCn1c(N2CCCCCC2)nc2c1c(=O)n(C)c(=O)n2C	-4	9	9	-2
O=C(N/N=C/c1ccc(OCC(=O)N2CCCCC2)cc1)c1ccccc1	12	-14	-1	-6
CN(C)c1ccc(NC(=O)COC(=O)Cn2nnc3ccccc32)cc1	·	·	·	89*
CC(C)(C)NS(=O)(=O)c1ccc(Oc2ncc(C(F)(F)F)cc2Cl)cc1	-2	61*	-14	23
Cc1cc(-c2ccco2)n(CC(=O)NCc2ccco2)n1	3	2	-19	76*
COc1ccc2ccccc2c1C1CC(=O)N2CN(C3CCCCC3)CSC2=C1C#N (stereo unspecified)	16	-1	-14	·
NCCN1CCN(CCN)CC1	94*	4	3	5
O=C(Nc1ccc2c(c1)OCO2)C1CC(=O)N(c2ccc3c(c2)OCCO3)C1 (stereo unspecified)	·	·	·	-20
